Records with an inconclusive call do not appear. Values without a mark were called inactive. The source made the active and inactive calls. Calls come from the whole dose curve; as a rule, active = well fitted cell-killing curve with a large enough effect; inconclusive = small, poorly fitted or top-dose-only effect, or effect the other way; inactive = no such curve, though single readings can be large or run the other way.
Test: Quantitative High-Throughput drug screen in 47 multiple myeloma cell lines against the NCATS MIPE library collection: KMS34_JCRB cell viability assay (AID 1918985); note: nearly all actives have a fitted effect of over 40% in size;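 for viability, percent of control: 100% = DMSO-only wells and 0% = media-only wells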
Settings: KMS34 myeloma viability, CellTiter-Glo ATP luminescence, 48 h; series mostly up to 45.8 µM; viability, percent of control: at the top concentration
Summary of the method: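 Cells were exposed to library compounds for 48 hours, after which ATP was measured by CellTiter-Glo. Signal was taken as median relative luminescence units.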
Potency is the fitted concentration of half-maximal effect.

Row | SMILES | viability, percent of control | Potency
1 | COC(=O)C1=CCCN(C)C1 | 110% | –
2 | O=C(O)c1nn(Cc2ccc(Cl)cc2Cl)c2ccccc12 | 108% | –
3 | C[C@@H]1C[C@@H]([C@H](O)CC2CC(=O)NC(=O)C2)C(=O)[C@@H](C)C1 | – | 118 nM (active)

— PubChem BioAssay (NCATS)
